Screening results from PubChem.
Only some compounds are listed: those with a hit (about 3.8% of all), similar ones and a draw of the others.
A549 viability: Nrf2 qHTS screen for inhibitors: counterscreen for cytotoxicity; A549 ARE-Fluc cells, CellTiter-Fluor viability, 18-24 h; Potency, µM (doses to about 46 µM), without a hit: top-dose activity change, negative = cytotoxicity, most hits filed as inhibitors; hit rate 0.16% among 390,000; AID 504648, 2011; note: % is set by controls: 0 for no effect and ±100 for the full control effect
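A549 ARE_Fluc cells in 5% FBS OPTI-MEM were exposed to compounds in concentration-response for 18-24 h at 37 deg C. Viability was read by CellTiter-Fluor fluorescence (Ex 405/Em 525) after 30 min, before the luciferase read.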
S2 tox: Viability Counterscreen for Primary qHTS for Inhibitors of ATXN expression; S2 cells (HEK-293 line with an ATXN2-luciferase reporter) viability, CellTiter-Fluor protease fluorescence, 24 h; Potency, µM (titrated, usually from 56.7 µM), most hits filed as cytotoxic; hit rate 0.49% among 400,000; AID 651635, 2014; note: nearly all actives have a fitted effect of over 40% in size
ATXN2 expr inh: Primary qHTS for Inhibitors of ATXN expression. HEK-293 ATXN2-luciferase reporter, luminescence, 24 h. Potency, µM (titrated, usually from 57 µM), for the others: top-dose activity change, negative = inhibition, hits mostly inhibitors. hit rate 0.72% among 360,000. AID 1745845, 2022; note: % is set by controls: 0 for no effect and ±100 for the full control effect; nearly all actives have a fitted effect of over 55% in size
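qHTS (up to 57 uM final) was run with 24 h compound exposure of reporter cells at 37 °C. Each well was multiplexed: SteadyGlo luminescence measured ATXN2-luciferase expression after a fluorogenic Gly-Phe-AFC viability readout (25 uM final).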
TGFb SMAD3 inh: qHTS for Inhibitors of TGF-b | HepG2 CAGA-GFP TGF-b/SMAD3 reporter, GFP fluorescence, 18 h; TGF-beta stimulated, 500 pg/mL final | Potency, µM (highest dose often 46.1 µM), for inactives: at the top dose activity, negative = inhibition, actives largely listed as inhibitors | hit rate 1.2% among 410,000; note: % is set by controls: 0 for no effect and ±100 for the full control effect; nearly all actives have a fitted effect of over 65% in size
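GFP signal (ex488/em500-530) from TGF-beta-stimulated HEPG2 CAGA-GFP cells, 500 pg/mL final, 18 h at 37 degrees C in DMEM plus 1% FBS, normalized to unstimulated and DMSO-stimulated controls.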
Nrf2 inh: Nrf2 qHTS screen for inhibitors; A549 ARE-Fluc reporter, luciferase luminescence, 18-24 h; Potency, µM (top dose mostly 46 µM), for the others: at the highest dose activity change, negative = inhibition, usual class: inhibitors; hit rate 2.1% among 360,000; AID 504444, 2011; note: % is set by controls: 0 for no effect and ±100 for the full control effect; nearly all actives have a fitted effect of over 60% in size
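A549 ARE_Fluc cells (5000/well, 5% FBS OPTI-MEM) pre-incubated 2 h, then treated with compounds 18-24 h at 37C/5% CO2 in concentration-response. CellTiter-Fluor viability read first; BugLite luciferase luminescence after 15 min at room temperature gives Nrf2 activity.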
HepG2 tox-1: qHTS for Inhibitors of TGF-b: Cytotox Counterscreen | AID 588856, 2011 | hit rate 0.76% among 410,000 | Potency, µM (series often up to 46.1 µM), without a hit: top-dose activity change, negative = cytotoxicity, hits mostly cytotoxic | HepG2 CAGA-GFP viability, ATP luminescence, 18 h
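HepG2 CAGA-GFP cells (1000/well, DMEM with 1% FBS) received compound, then TGF-beta at 500 pg/mL final, and were incubated 18 hours at 37 degrees C. Viability was read by CellTiter-Glo luminescence. Media-only wells were set as complete cell-killing and DMSO as no toxicity.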
TGFb CAGA inh: qHTS for Inhibitors of TGF-b: Confirmation of Cherry Picks | hit rate 63% among 1,600 | Potency, µM (highest dose often 46.1 µM), for inactives: top-dose activity, negative = inhibition, actives largely listed as inhibitors | shares compounds with TGFb SMAD3 inh | HepG2 CAGA-GFP TGF-b reporter, GFP fluorescence, 18 h; cells stimulated with TGF-beta, 500 pg/mL; note: % is set by controls: 0 for no effect and ±100 for the full control effect; nearly all actives have a fitted effect of over 65% in size
HepG2 tox-2: qHTS for Inhibitors of TGF-b: Cytotox Counterscreen for Cherry Picks | Potency, µM (series often up to 46.1 µM), inactives show top-dose activity, negative = cytotoxicity, actives largely listed as inhibitors | HepG2 CAGA-GFP viability, ATP luminescence, 18 h; cells stimulated with TGF-beta, 500 pg/mL | AID 720535, 2013 | shares compounds with TGFb SMAD3 inh | hit rate 27% among 1,600; note: % is set by controls: 0 for no effect and ±100 for the full control effect; nearly all actives have a fitted effect of over 70% in size
CCL64 TGFb inh: qHTS for Inhibitors of TGF-b: CCL64 Cells Orthogonal Assay for Cherry Picks; shares compounds with TGFb SMAD3 inh; CCL64 CAGA-GFP reporter, TGF-b stimulated, GFP fluorescence, 18 h; Potency, µM (titrated, usually from 46.1 µM), for inactives: top-dose activity, negative = inhibition, most hits filed as inhibitors; hit rate 41% among 1,600; AID 720536, 2013; note: nearly all actives have a fitted effect of over 65% in size
TGFb COP inh: qHTS for Inhibitors of TGF-b: Hit Validation in HepG2 Cells using COP promoter. shares compounds with TGFb SMAD3 inh. HepG2 COP-GFP TGF-b reporter, GFP fluorescence, 18 h; cells stimulated by added recombinant TGF-beta. Potency, µM (series often up to 46.1 µM), for the others: at the highest dose activity, negative = inhibition, usual class: inhibitors. hit rate 3% among 1,600. AID 720537, 2013; note: nearly all actives have a fitted effect of over 70% in size
Starred values were filed as active, the others as inactive; i = inactive; u = inconclusive; x = no result given. Calls come from the whole dose curve; as a rule, active = well fitted curve in the direction sought with a large enough effect; inconclusive = small, poorly fitted or top-dose-only effect, or another doubt; inactive = no such curve, though single readings can be large; an effect the other way counts as inactive or inconclusive. Potency is the fitted concentration of half-maximal effect.

SMILES	A549 viability	S2 tox	ATXN2 expr inh	TGFb SMAD3 inh	Nrf2 inh	HepG2 tox-1	TGFb CAGA inh	HepG2 tox-2	CCL64 TGFb inh	TGFb COP inh
COc1ccc(CC(N)c2csc(NC(=O)Nc3cccc(C(F)(F)F)c3)n2)cc1 (centres undefined)	x	u	u	u	x	-114%	x	x	x	x
CC[C@H](C)[C@H]1CNC(=S)N1CC1CCN(CC)CC1	x	i	1%	4%	x	6%	x	x	x	x
COCCNC(=O)C1(C)CCCN(Cc2noc(-c3ccccc3OC)n2)C1 (centres undefined)	x	i	8%	-2%	x	5%	x	x	x	x
CCOc1ccc(NC(=O)CSc2nnc(CNC(=O)C34CC5CC(CC(C5)C3)C4)n2CC)cc1	u	i	-6%	-29%	17%	-15%	x	x	x	x
COc1cc(/C=C(\C#N)c2nc3ccccc3[nH]2)cc(Br)c1OCc1ccccc1	-8%	x	u	11µM*	u	-29%	u	u	-19%	22%
C(=N\N=C\c1ccccn1)/c1ccccn1	-1%	i	-7%	-15%	29%	-17%	x	x	x	x
CCOC(=O)N=Nc1c2ccccc2c2nc3no[nH]c3nc12	0.92µM*	x	u	0.71µM*	0.65µM*	0.79µM*	0.65µM*	0.73µM*	1.3µM*	0.73µM*
COc1ccc(NC(=O)[C@@H]2CC=C[C@@H]3CCN(Cc4ccc(Cl)c(Cl)c4)C(=O)[C@@H]32)cc1	-1%	u	-21%	13µM*	-16%	-23%	2.9µM*	-22%	29µM*	29%
COc1cc2c(cc1OC)C(C)N(C(=O)c1cc3c(C)cc(C)cc3[nH]1)CC2 (centres undefined)	-7%	u	u	11µM*	15µM*	-29%	16µM*	15µM*	u	51%
CCCCCCN1C[C@H](n2cc(-c3ccc(F)cc3)nn2)[C@@H](O)C[C@@H]1c1ccc(Cl)cc1	x	x	32µM*	7.1µM*	x	11µM*	21µM*	u	18µM*	u
O=C(CNC(=O)c1sc2ccccc2c1Cl)NCc1cccc(C(F)(F)F)c1	-14%	i	-25%	-11%	u	-3%	x	x	x	x
